Measured values published in PubChem BioAssay (NCI).
Compounds without any hit were thinned out: in the full panel of roughly 83,000, 20% have a hit.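 Note: values are percent growth. 100 is the growth of untreated cells, values between 100 and 0 indicate rising inhibition; between -100 and 0 indicates cell death.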 Values without a mark were called inactive. Active and inactive are the calls of the source. The calls were made as follows: active = growth percent below 10; inactive = the rest.

Legend:
Assay in all cases: NCI-60 one-dose screen, 48 h (100 = growth as untreated, 0 = no growth, -100 = all killed)
Settings in all cases: 10 µM unless noted
NCI-H23 lung = system: NCI-H23 lung
NCI-H226 lung = system: NCI-H226 lung
NCI-H322M lung = system: NCI-H322M lung
HOP-62 NSCLC = system: HOP-62 NSCLC
NCI-H460 lung = system: NCI-H460 lung
HOP-92 NSCLC = system: HOP-92 NSCLC
NCI-H522 lung = system: NCI-H522 lung
A549/ATCC NSCLC = system: A549/ATCC NSCLC
786-0 renal = system: 786-0 renal
COLO 205 colon = system: COLO 205 colon

Compound | growth (NCI-H23 lung) | growth (NCI-H226 lung) | growth (NCI-H322M lung) | growth (HOP-62 NSCLC) | growth (NCI-H460 lung) | growth (HOP-92 NSCLC) | growth (NCI-H522 lung) | growth (A549/ATCC NSCLC) | growth (786-0 renal) | growth (COLO 205 colon)
CC(C)[C@@H]1CC[C@]2(CO2)[C@@H]2C(=O)OCC(C(=O)O)=C[C@H]21 | -18.4% (active) | 25.5% | 8.82% (active) | 5.26% (active) | 7.86% (active) | -11.9% (active) | -45.8% (active) | 15.5% | 11.6% | 1.78% (active)
Cc1cc(O)cc(-c2c(-c3ccnc(-c4cccnc4)c3)cnn2C)c1 | 93.6% | 69.5% | 66.6% | 67.2% | 67.4% | 42.7% | 46.9% | 78.1% | 67.7% | 84.6%
COc1ccc2c(CCCc3ccc(Cl)cc3Cl)c3[n+](cc2c1OC)CCc1cc2c(cc1-3)OCO2 | -12.2% (active) | 14.6% | 35.9% | 13.8% | 4.66% (active) | 0.488% (active) | -12.4% (active) | 11.9% | 16.5% | -59.6% (active)
CC(C)(C)c1ccc(Cn2cc(CSc3nc4ccccc4s3)nn2)cc1 | 90.4% | 83% | 86.2% | 87.6% | 103% | 80.6% | 84.4% | 83.5% | 96.2% | 102%
COc1ccc(Br)cc1NC(=O)Nc1cccc2c1ccn2Cc1ccnc(N)c1 | 55.1% | 22.2% | 32.7% | -44.7% (active) | 14.6% | -7.4% (active) | -50.9% (active) | 18.9% | 31.2% | -57.5% (active)
CC1(C=O)NC(=O)NC1=O (stereo not given) | 105% | 92.8% | 102% | 68.4% | 108% | 96.4% | 77.1% | 55.7% | 104% | 100%
CC1(O)CC(c2nc(-c3ccc4ccc(-c5ccccc5)nc4c3)c3c(N)nccn23)C1 (stereo not given) | 33.9% | 36.1% | 0.394% (active) | 28.6% | 25.2% | -13.2% (active) | 31.3% | 33.5% | 43.8% | -22.2% (active)
Cc1ccc(F)c(NC(=O)Nc2ccc(-c3cccc4[nH]nc(N)c34)cc2)c1 | 9.14% (active) | 57.6% | 21.5% | -7.49% (active) | 10.2% | 63.8% | -23.3% (active) | -50.5% (active) | 36.4% | -48.7% (active)
Cc1cc2c3c(cccc3c1)C(=O)c1ccccc1-2 | 81% | 96.6% | 82.3% | 99.3% | 102% | 108% | 95% | 104% | 104% | 93.4%
O=C1CC(c2cccc(F)c2)c2c(n[nH]c2-c2ccc(Cl)cc2)N1 (stereo not given) | 80.4% | 80.7% | 81.9% | 65.7% | 106% | 83.6% | 61.5% | 61.4% | 89.7% | 104%
CN(C)C/C=C/C(=O)Nc1cc2c(Nc3ccc(F)c(Cl)c3)ncnc2cc1O[C@H]1CCOC1 | -11.7% (active) | -7.37% (active) | -16.4% (active) | -10.8% (active) | 4.3% (active) | -11.5% (active) | -55.6% (active) | 3.14% (active) | 8.66% (active) | -65.1% (active)
Cc1sc2c(c1C)c(=O)nc1c(-c3nc(-c4ccccc4)cs3)n[nH]n12 | 91.9% | 89.9% | 101% | 92.4% | 96.2% | 98.5% | 94.3% | 93% | 103% | 102%
Cc1ccc2oc(=O)cc(-c3cc(-c4cc5ccccc5oc4=O)nc(N)c3C#N)c2c1 | 62.7% | 93.3% | 72.8% | 35.9% | 27% | 40.1% | 87.6% | 54.8% | 15.6% | 80.2%
CC(=O)C1CC(C)CCC1C(C)C (stereo not given) | 78.7% | 105% | 102% | 107% | 98.4% | 47.4% | 82.8% | 106% | 105% | 122%
COc1cc2cc(NCc3ccc(Cl)cc3)nc(C)c2cc1OC | 23.7% | 35.5% | 44.6% | 56.5% | 22.6% | 36.3% | 45.7% | 39.8% | 28.2% | 26.5%
COc1cnc2c(c1)C(=O)c1c-2n(CCCNC2=NCCS2)c(=O)c2cc(Cl)ccc12 | -52.4% (active) | 46.9% | -43.9% (active) | -78.9% (active) | -80.3% (active) | 77.6% | -64.7% (active) | -89.6% (active) | -96.7% (active) | -74.3% (active)
Cc1cccc(Cl)c1NC(=O)c1cnc(Nc2cc(N3CCOCC3)cc(S(C)(=O)=O)c2)s1 | 81.5% | 66% | -6.54% (active) | 11.8% | 71.4% | -55.1% (active) | 7.33% (active) | -0.245% (active) | 11.6% | -6.99% (active)
Cc1cc(N(CCNc2ccnc3cc(Cl)ccc23)Cc2cccs2)nc(Cl)n1 | 0.24% (active) | -30.2% (active) | -24.7% (active) | -29.4% (active) | -10.7% (active) | -27.9% (active) | -49.1% (active) | 15.8% | -97.6% (active) | -75.3% (active)
CCS(=O)(=O)N1CCN(c2ccc(Nc3ncc(C(N)=O)c(NC4CC4)n3)cc2)CC1 | 75.9% | 73.1% | 79.4% | 59.3% | 60.3% | 87.4% | 59.2% | 62.2% | 89% | 1.91% (active)
N#Cc1c(C(F)(F)F)cc(Nc2ccc3nc(NCCN4CCCC4)oc3c2)n2c1nc1ccccc12 | 81% | 82.8% | 87.4% | 75% | 99.4% | 51.2% | 58.2% | 56.7% | 26.1% | 38.7%
COc1cccc(Nc2ncnn3ccc(CN4CC[C@@H](N)[C@H](O)C4)c23)c1 | 36.3% | 5.97% (active) | 0.241% (active) | 18.7% | 73.8% | 26.3% | 14.4% | 12.1% | 13.1% | 34.6%
Cc1ccc(NC(=O)Nc2ccc(Nc3ncnc4sc5c(c34)CCOC5)cc2)cc1Cl | 99.9% | 94.9% | 103% | 74.6% | 108% | 91.6% | 60.9% | 85.8% | 110% | 102%
CC(=Nc1ccccc1)C1=C(O)C(Cc2ccc(O)cc2)NC1=O (stereo not given) | 2.24% (active) | 15.5% | 39.6% | 19.8% | 4.41% (active) | -10.1% (active) | -27.1% (active) | -27.7% (active) | 9.29% (active) | -71% (active)
ClCc1ccc(-c2ccc(Cn3cnc4c(Cl)nc(Cl)nc43)cc2)cc1 | 29.8% | 68.3% | 48.4% | -15.9% (active) | 7.18% (active) | -77.9% (active) | -20.6% (active) | -41.5% (active) | 13.2% | 35.3%
CC(C)(C)c1cnc(CSc2cnc(NC(=O)C3CCNCC3)s2)o1 | -22.2% (active) | 3.09% (active) | 5.62% (active) | -16.2% (active) | 2.67% (active) | -8.65% (active) | -24.8% (active) | 1.61% (active) | 12% | -45.3% (active)
CCN1CCN(c2cc(C)nc(N(CCCNc3ccnc4cc(Cl)ccc34)Cc3ccc4c(c3)OCO4)n2)CC1 | 36.8% | 50.7% | 5.48% (active) | -38.8% (active) | 7.01% (active) | -24.9% (active) | -24.5% (active) | 11.5% | -80.2% (active) | -82.6% (active)
COc1cc2c(cc1OCCCN1Cc3ccc(OCCCCC(=O)N4CCC(CCN5CCCC5)CC4)cc3C1)N=C(N)C21CCCC1 | 84.5% | 106% | 107% | 79.9% | 102% | 78.7% | 50.7% | 85% | 85.4% | 42.4%
